# Reference: paper PMC5540273 (PLoS ONE, 2017)
# Several values for one entry are separate records, joined by “and”; a condition that tells them apart may be missing. Equal entries are not always repeated. Where two headings read alike, the source gives them in different places.
# How the values were obtained:
# RIPK5 = conditions: concentration: 1 μM, replicates: in singlicate; n = 1
# ROCK1 = conditions: concentration: 1 μM, replicates: in singlicate, n = 1
# ROCK2 = conditions: concentration: 1 μM, replicates: in singlicate, n = 1
# ROS1 = conditions: concentration: 1 μM, replicates: in singlicate, n = 1
# [1] = system: RPS6KA4(Kin.Dom.1-N-terminal); conditions: concentration: 1 μM, replicates: in singlicate, n = 1
# [2] = system: RPS6KA4(Kin.Dom.2-C-terminal); conditions: concentration: 1 μM, replicates: in singlicate; n = 1
# [3] = system: RPS6KA5(Kin.Dom.1-N-terminal); conditions: concentration: 1 μM, replicates: in singlicate, n = 1
# [4] = system: RPS6KA5(Kin.Dom.2-C-terminal); conditions: concentration: 1 μM, replicates: in singlicate, n = 1
# [5] = system: T1, RSK1(Kin.Dom.1-N-terminal); conditions: concentration: 1 μM, replicates: in singlicate, n = 1
# T1 construct: gene RPS6KA1
# [6] = system: T2, RSK1(Kin.Dom.2-C-terminal); conditions: concentration: 1 μM, replicates: in singlicate; n = 1
# T2 construct: gene RPS6KA1
# [7] = system: T3, RSK2(Kin.Dom.1-N-terminal); conditions: concentration: 1 μM, replicates: in singlicate, n = 1
# T3 construct: gene RPS6KA3
# [8] = system: T4, RSK2(Kin.Dom.2-C-terminal); conditions: concentration: 1 μM, replicates: in singlicate, n = 1
# T4 construct: gene RPS6KA3
# [9] = system: T5, RSK3(Kin.Dom.1-N-terminal); conditions: concentration: 1 μM, replicates: in singlicate, n = 1
# T5 construct: gene RPS6KA2
# [10] = system: T6, RSK3(Kin.Dom.2-C-terminal); conditions: concentration: 1 μM, replicates: in singlicate, n = 1
# T6 construct: gene RPS6KA2
# [11] = system: T7, RSK4(Kin.Dom.1-N-terminal); conditions: concentration: 1 μM, replicates: in singlicate; n = 1
# T7 construct: gene RPS6KA6
# [12] = system: T8, RSK4(Kin.Dom.2-C-terminal); conditions: concentration: 1 μM, replicates: in singlicate, n = 1
# T8 construct: gene RPS6KA6
# S6K1 = conditions: concentration: 1 μM, replicates: in singlicate, n = 1
# SBK1 = conditions: concentration: 1 μM, replicates: in singlicate, n = 1
# SGK2 = conditions: concentration: 1 μM, replicates: in singlicate, n = 1
# SGK3 = conditions: concentration: 1 μM, replicates: in singlicate, n = 1
# 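Note: KINOMEscan kinase panel screen.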
structure (smiles),measurement,setting,value
c1ccc(-c2n[nH]cc2-c2ccnc3ccccc23)nc1 [GW271431],%Inh,RIPK5,0%
same,%Inh,ROCK1,0%
same,%Inh,ROCK2,0%
same,%Inh,ROS1,28%
same,%Inh,[1],11%
same,%Inh,[2],0%
same,%Inh,[3],9%
same,%Inh,[4],4%
same,%Inh,[5],21%
same,%Inh,[6],12%
same,%Inh,[7],0%
same,%Inh,[8],0%
same,%Inh,[9],0%
same,%Inh,[10],0%
same,%Inh,[11],0%
same,%Inh,[12],48%
same,%Inh,S6K1,1%
same,%Inh,SBK1,9%
same,%Inh,SGK2,6%
same,%Inh,SGK3,10%
Cl.Nc1ncnc2occ(-c3ccc(NC(=O)Nc4cc(C(F)(F)F)ccc4F)cc3)c12 [SB-707548],%Inh,RIPK5,28%
same,%Inh,ROCK1,38%
same,%Inh,ROCK2,74%
same,%Inh,ROS1,50%
same,%Inh,[1],48%
same,%Inh,[2],0%
same,%Inh,[3],63%
same,%Inh,[4],16%
same,%Inh,[5],18%
same,%Inh,[6],30%
same,%Inh,[7],25%
same,%Inh,[8],27%
same,%Inh,[9],67%
same,%Inh,[10],77%
same,%Inh,[11],0%
same,%Inh,[12],39%
same,%Inh,S6K1,81%
same,%Inh,SBK1,2%
same,%Inh,SGK2,9%
same,%Inh,SGK3,19%
O=c1cc(N2CCOCC2)nc2n(Cc3cccc(F)c3)ccn12 [GSK2297430],%Inh,RIPK5,0%
same,%Inh,ROCK1,0%
same,%Inh,ROCK2,27%
same,%Inh,ROS1,24%
same,%Inh,[1],19%
same,%Inh,[2],0%
same,%Inh,[3],26%
same,%Inh,[4],0%
same,%Inh,[5],0%
same,%Inh,[6],0%
same,%Inh,[7],0%
same,%Inh,[8],0%
same,%Inh,[9],14%
same,%Inh,[10],0%
same,%Inh,[11],0%
same,%Inh,[12],6%
same,%Inh,S6K1,0%
same,%Inh,SBK1,6%
same,%Inh,SGK2,0%
same,%Inh,SGK3,0%
COc1ccc(Nc2nccc(N3CCC(NC(=O)Nc4cc(C)ccc4C)C3)n2)cc1 (stereo not drawn) [GSK1379741],%Inh,RIPK5,0%
same,%Inh,ROCK1,14%
same,%Inh,ROCK2,0%
same,%Inh,ROS1,0%
same,%Inh,[1],0%
same,%Inh,[2],0%
same,%Inh,[3],8%
same,%Inh,[4],19%
same,%Inh,[5],6%
same,%Inh,[6],0%
same,%Inh,[7],0%
same,%Inh,[8],0%
same,%Inh,[9],18%
same,%Inh,[10],0%
same,%Inh,[11],0%
same,%Inh,[12],0%
same,%Inh,S6K1,11%
same,%Inh,SBK1,0%
same,%Inh,SGK2,0%
same,%Inh,SGK3,0%
O=c1cc(N2CCOCC2)nc2n(Cc3cccc(Cl)c3Cl)c(C3CC3)nn12 [GSK2358994],%Inh,RIPK5,7%
same,%Inh,ROCK1,0%
same,%Inh,ROCK2,0%
same,%Inh,ROS1,0%
same,%Inh,[1],0%
same,%Inh,[2],16%
same,%Inh,[3],0%
same,%Inh,[4],0%
same,%Inh,[5],0%
same,%Inh,[6],17%
same,%Inh,[7],0%
same,%Inh,[8],18%
same,%Inh,[9],0%
same,%Inh,[10],17%
same,%Inh,[11],0%
same,%Inh,[12],21%
same,%Inh,S6K1,15%
same,%Inh,SBK1,0%
same,%Inh,SGK2,20%
same,%Inh,SGK3,0%
O=C(NCCNc1ccnc(Nc2ccc(F)cc2)n1)c1cc2ccccc2s1 [GSK1379874],%Inh,RIPK5,0%
same,%Inh,ROCK1,29%
same,%Inh,ROCK2,30%
same,%Inh,ROS1,15%
same,%Inh,[1],0%
same,%Inh,[2],0%
same,%Inh,[3],4%
same,%Inh,[4],0%
same,%Inh,[5],26%
same,%Inh,[6],0%
same,%Inh,[7],0%
same,%Inh,[8],0%
same,%Inh,[9],0%
same,%Inh,[10],0%
same,%Inh,[11],0%
same,%Inh,[12],1%
same,%Inh,S6K1,0%
same,%Inh,SBK1,0%
same,%Inh,SGK2,0%
same,%Inh,SGK3,0%
CC(C)(CN)c1nc(-c2ccc(Cl)c(O)c2)c(-c2ccncc2)[nH]1.O=C(O)C(F)(F)F [SB-477794],%Inh,RIPK5,0%
same,%Inh,ROCK1; 1 µM,28% and 43%
same,%Inh,ROCK2; 1 µM,49% and 40%
same,%Inh,ROS1; 1 µM,15% and 53%
same,%Inh,[1]; 1 µM,0% and 23%
same,%Inh,[2],0%
same,%Inh,[3]; 1 µM,5% and 0%
same,%Inh,[4]; 1 µM,7% and 36%
same,%Inh,[5]; 1 µM,16% and 15%
same,%Inh,[6],35%
same,%Inh,[7]; 1 µM,0% and 11%
same,%Inh,[8]; 1 µM,36% and 27%
same,%Inh,[9]; 1 µM,6% and 2%
same,%Inh,[10]; 1 µM,0% and 2%
same,%Inh,[11],0%
same,%Inh,[12]; 1 µM,90.6% and 89%
same,%Inh,S6K1; 1 µM,43% and 37%
same,%Inh,SBK1; 1 µM,5% and 6%
same,%Inh,SGK2; 1 µM,2% and 0%
same,%Inh,SGK3; 1 µM,0% and 7%
Cl.Oc1cccc(Nc2ccnc3cc(-c4ccncc4)ccc23)c1 [GW494601],%Inh,RIPK5,0%
same,%Inh,ROCK1,88%
same,%Inh,ROCK2,72%
same,%Inh,ROS1,34%
same,%Inh,[1],0%
same,%Inh,[2],0%
same,%Inh,[3],16%
same,%Inh,[4],16%
same,%Inh,[5],0%
same,%Inh,[6],13%
same,%Inh,[7],12%
same,%Inh,[8],23%
same,%Inh,[9],0%
same,%Inh,[10],0%
same,%Inh,[11],0%
same,%Inh,[12],29%
same,%Inh,S6K1,0%
same,%Inh,SBK1,34%
same,%Inh,SGK2,0%
same,%Inh,SGK3,3%
NS(=O)(=O)c1cccc(-c2ccc3nccc(-c4cccc(S(N)(=O)=O)c4)c3c2)c1 [GW867253],%Inh,RIPK5,11%
same,%Inh,ROCK1,37%
same,%Inh,ROCK2,37%
same,%Inh,ROS1,0%
same,%Inh,[1],0%
same,%Inh,[2],0%
same,%Inh,[3],4%
same,%Inh,[4],7%
same,%Inh,[5],0%
same,%Inh,[6],23%
same,%Inh,[7],31%
same,%Inh,[8],56%
same,%Inh,[9],0%
same,%Inh,[10],11%
same,%Inh,[11],12%
same,%Inh,[12],30%
same,%Inh,S6K1,16%
same,%Inh,SBK1,0%
same,%Inh,SGK2,0%
same,%Inh,SGK3,0%
C[C@@H](Oc1cc(-n2cnc3ccc(NC(=O)NC(C)(C)C)cc32)sc1C(N)=O)c1ccccc1Cl [GSK346294],%Inh,RIPK5,10%
same,%Inh,ROCK1,4%
same,%Inh,ROCK2,17%
same,%Inh,ROS1,33%
same,%Inh,[1],11%
same,%Inh,[2],0%
same,%Inh,[3],13%
same,%Inh,[4],14%
same,%Inh,[5],0%
same,%Inh,[6],15%
same,%Inh,[7],0%
same,%Inh,[8],11%
same,%Inh,[9],0%
same,%Inh,[10],9%
same,%Inh,[11],0%
same,%Inh,[12],26%
same,%Inh,S6K1,0%
same,%Inh,SBK1,0%
same,%Inh,SGK2,10%
same,%Inh,SGK3,19%
Cc1ccc(NC(=O)c2ccnc(N3CCN(C)CC3)c2)cc1-c1ccc(C(=O)NCC2CC2)cc1 [GW775604],%Inh,RIPK5,0%
same,%Inh,ROCK1,41%
same,%Inh,ROCK2,0%
same,%Inh,ROS1,0%
same,%Inh,[1],10%
same,%Inh,[2],0%
same,%Inh,[3],0%
same,%Inh,[4],0%
same,%Inh,[5],0%
same,%Inh,[6],0%
same,%Inh,[7],0%
same,%Inh,[8],0%
same,%Inh,[9],0%
same,%Inh,[10],15%
same,%Inh,[11],0%
same,%Inh,[12],7%
same,%Inh,S6K1,9%
same,%Inh,SBK1,0%
same,%Inh,SGK2,0%
same,%Inh,SGK3,0%
CCn1cnc2c(N)ncnc21 [GW345098],%Inh,RIPK5,38%
same,%Inh,ROCK1,12%
same,%Inh,ROCK2,22%
same,%Inh,ROS1,0%
same,%Inh,[1],5%
same,%Inh,[2],25%
same,%Inh,[3],0%
same,%Inh,[4],0%
same,%Inh,[5],7%
same,%Inh,[6],11%
same,%Inh,[7],0%
same,%Inh,[8],14%
same,%Inh,[9],0%
same,%Inh,[10],24%
same,%Inh,[11],0%
same,%Inh,[12],26%
same,%Inh,S6K1,17%
same,%Inh,SBK1,0%
same,%Inh,SGK2,22%
same,%Inh,SGK3,0%
NS(=O)(=O)c1cccc(-c2ccc3ncc(N4CCOCC4)nc3c2)c1 [GSK1535721],%Inh,RIPK5,8%
same,%Inh,ROCK1,0%
same,%Inh,ROCK2,0%
same,%Inh,ROS1,2%
same,%Inh,[1],4%
same,%Inh,[2],0%
same,%Inh,[3],8%
same,%Inh,[4],13%
same,%Inh,[5],0%
same,%Inh,[6],6%
same,%Inh,[7],15%
same,%Inh,[8],7%
same,%Inh,[9],0%
same,%Inh,[10],0%
same,%Inh,[11],0%
same,%Inh,[12],0%
same,%Inh,S6K1,10%
same,%Inh,SBK1,0%
same,%Inh,SGK2,0%
same,%Inh,SGK3,9%
COc1cc(Nc2nccc(N3CCC(NC(=O)c4cccc(NC(C)=O)c4)C3)n2)cc(OC)c1OC (stereo not drawn) [GSK1379754],%Inh,RIPK5,0%
same,%Inh,ROCK1,32%
same,%Inh,ROCK2,49%
same,%Inh,ROS1,44%
same,%Inh,[1],23%
same,%Inh,[2],0%
same,%Inh,[3],11%
same,%Inh,[4],0%
same,%Inh,[5],58%
same,%Inh,[6],0%
same,%Inh,[7],3%
same,%Inh,[8],22%
same,%Inh,[9],26%
same,%Inh,[10],0%
same,%Inh,[11],1%
same,%Inh,[12],0%
same,%Inh,S6K1,10%
same,%Inh,SBK1,9%
same,%Inh,SGK2,0%
same,%Inh,SGK3,0%
NCC(NC(=O)c1cc(-c2cn[nH]c2)c(-c2ccnc3[nH]ccc23)s1)c1ccccc1.O=C(O)C(F)(F)F.O=C(O)C(F)(F)F (stereo not drawn) [GSK1325775],%Inh,RIPK5,16%
same,%Inh,ROCK1,100%
same,%Inh,ROCK2,99.9%
same,%Inh,ROS1,0%
same,%Inh,[1],47%
same,%Inh,[2],43%
same,%Inh,[3],13%
same,%Inh,[4],60%
same,%Inh,[5],24%
same,%Inh,[6],5%
same,%Inh,[7],35%
same,%Inh,[8],6%
same,%Inh,[9],7%
same,%Inh,[10],0%
same,%Inh,[11],21%
same,%Inh,[12],8%
same,%Inh,S6K1,53%
same,%Inh,SBK1,84%
same,%Inh,SGK2,79%
same,%Inh,SGK3,81%
